# Compound activity: PubChem BioAssay, National Center for Advancing Translational Sciences (NCATS)
# Rows were chosen to be rich in hits. Some 1.1% of all compounds tested hit in one or more screens of this group.
# LDHA block = qHTS assay for inhibitors of human lactate dehydrogenase; AID 1347041, 2019; 0.15% of 480,000 active; L-lactate dehydrogenase A chain (Homo sapiens), P00338; purified LDHA, NADH/diaphorase-resazurin fluorescence; stronger effect = lower value; activity change, % (values are at about 110 or 230 µM); in the data active = activity change below about -30%; inconclusive = mostly about -25% to -30%;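 also: plate controls were DMSO wells for no effect and wells without enzyme for full effect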
#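 Remaining NADH was detected by diaphorase (0.133 mg/mL) converting 37 µM resazurin to fluorescent resorufin, read at 0 and 20 minutes. The preceding 5-minute room-temperature reaction used 2 nM LDHA, 0.2 mM sodium pyruvate and 0.06 mM NADH at pH 7.4.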
# Integrin act MD = qHTS for Activators of Integrin-Mediated Alleviation for Muscular Dystrophy; alpha7betagal myoblasts, beta-gal FDG fluorescence, 48 h; Potency, µM (top dose mostly 38.3 µM), for the others: at the top dose activation, actives largely listed as activators; 0.064% of 350,000 active;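 also: potency is read from the fitted curve at half-maximal effect; 100% = response of the positive control SU9516; nearly all actives have a fitted effect of over 60% in size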
#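 alpha7betagal+/- myoblasts (passage 13, 250/well) treated 48 h at 37C with compounds at 1:260 dilution of DMSO stock. Lysed, then beta-galactosidase activity read as FDG fluorescence (ex 480/em 540) after 30 min, with pre-read for autofluorescence.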
# GALK inhibitor = qHTS Assay for Inhibitors of Human Galactokinase (GALK) | P51570 | Purified GALK, Kinase-Glo residual ATP luminescence | Potency, µM (series often up to 57.5 µM), for the others: top-dose activity change, negative = inhibition, actives largely listed as inhibitors | 0.007% of 270,000 active | AID 1868, 2009; also: potency is read from the fitted curve at half-maximal effect
# Target sequence (P51570 whole entry, looked up): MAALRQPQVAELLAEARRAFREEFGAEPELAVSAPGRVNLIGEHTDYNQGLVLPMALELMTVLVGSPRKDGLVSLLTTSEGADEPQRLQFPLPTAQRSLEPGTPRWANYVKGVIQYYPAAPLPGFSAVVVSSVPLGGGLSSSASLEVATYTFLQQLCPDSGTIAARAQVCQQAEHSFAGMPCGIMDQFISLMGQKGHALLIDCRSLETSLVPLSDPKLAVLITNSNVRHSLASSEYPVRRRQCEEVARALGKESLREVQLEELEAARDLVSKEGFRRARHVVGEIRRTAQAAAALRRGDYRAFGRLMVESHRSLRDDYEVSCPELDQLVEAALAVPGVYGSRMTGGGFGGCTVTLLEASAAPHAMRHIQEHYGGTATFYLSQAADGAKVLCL
#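 5 nM enzyme, 35 uM ATP, 100 uM galactose, 20 mM HEPES pH8.0, 5 mM MgCl2; 1 h RT; residual ATP by Kinase-Glo Plus luminescence, qHTS format.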
# TrxR1 inh = qHTS Assay for Inhibitors of Mammalian Selenoprotein Thioredoxin Reductase 1 (TrxR1): qHTS; Potency, µM (top dose mostly 114 µM), without a hit: top-dose activity change, negative = inhibition, hits mostly inhibitors; 1% of 390,000 active; recombinant rTrxR1, NADPH fluorescence consumption, selenite substrate; Thioredoxin reductase 1, cytoplasmic (Rattus norvegicus), O89049; also: potency is read from the fitted curve at half-maximal effect; nearly all actives have a fitted effect of over 65% in size
#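 Rat TrxR1 (90 nM in the dispensed reagent) was pre-reduced with 400 uM NADPH for 5 min at room temperature, then incubated with compound for 15 min. After 400 uM selenite was added, NADPH fluorescence (Ex 340/Em 450 nm) was followed for 8 min.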
# PI4K2A inh = qHTS for small molecular inhibitors of PI4K2A | activity change, negative = inhibition, % at 76.9 µM | purified PI4K2A, ADP-Glo luminescence, 1 h; stronger effect = lower value | 0.13% of 420,000 active | Phosphatidylinositol 4-kinase type 2-alpha (Homo sapiens), Q9BTU6; in the data active = activity change below about -50%; inconclusive = mostly about -30% to -49%;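 also: -100% = wells without enzyme as full effect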
#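 Compounds are screened against recombinant PI4K2A using PI as substrate and ATP, the latter dispensed at 300 microM. Reactions run one hour at ambient temperature before ADP-Glo detection; full inhibition defined by wells lacking enzyme.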
# TrxR1 substrate = qHTS Assay for Substrates of Mammalian Selenoprotein Thioredoxin Reductase 1 (TrxR1): qHTS; Thioredoxin reductase 1, cytoplasmic (Rattus norvegicus), O89049; purified TrxR1 substrate turnover, NADPH consumption readout; Potency, µM (doses to about 114 µM), without a hit: at the top dose activity change, negative = substrate turnover; 0.01% of 390,000 active; AID 588456, 2011; also: potency is read from the fitted curve at half-maximal effect; nearly all actives have a fitted effect of over 50% in size
#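 Rat TrxR1, dispensed at 90 nM, was prereduced with 400 uM NADPH (final) for 5 min at ~22 deg C, then incubated with compound 15 min before 400 uM selenite. A first-read NADPH fluorescence drop versus no-compound background flagged substrates.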
# Active calls of the source: *; u = inconclusive; x = no result shown; [ ] = dose if it differs, or a comment. Unless noted, calls follow the shape of the dose curve; as a rule, active = well fitted curve in the direction sought with a large enough effect; inconclusive = small, poorly fitted or top-dose-only effect, or another doubt; inactive = no such curve, though single readings can be large; an effect the other way counts as inactive or inconclusive. Unless noted, % is scaled to controls: 0 for no effect and ±100 for the full control effect.
SMILES,LDHA block,Integrin act MD,GALK inhibitor,TrxR1 inh,PI4K2A inh,TrxR1 substrate
Cc1ccc(S(=O)(=O)CCC(=O)c2ccc(F)cc2)cc1,-7,-54%,-7%,1.6µM*,24,-3%
O=C(Nc1cccc(Cl)c1Cl)C12CC3CC(CC(C3)C1)C2,-4,x,x,x,x,x
Fc1ccc(CNC(=S)Nc2ccc(Br)cc2)cc1,8,x,x,x,x,x
O=C(NCCc1ccccc1)C(c1cccs1)N(C(=O)CCl)c1ccc(Cl)cc1 (stereo unspecified),0,-60%,-3%,3.2µM*,46,2%
COc1cc(/C=C2/C(=N)N3C(=NC2=O)SN=C3S(C)(=O)=O)ccc1OC(=O)c1ccco1,-2,-11%,-2%,u,-9,-17%
Cc1cc(=O)oc2cc(OC(=O)CCN3C(=O)c4ccccc4C3=O)ccc12,2,12%,-4%,40µM*,3,263%
Nc1ccc(N)c(C(=O)O)c1,-2,5%,-1%,u,-66*,21%
CC(C)c1cc(NC(=O)CCl)on1,1,-64%,0%,50µM*,2,0%
O=C(c1cccs1)N1C[C@@H](O)[C@H](n2cc(C3CC3)nn2)C[C@@H]1c1ccc(Cl)cc1,-2,-10%,x,x,-1,x
O=C(c1ccncc1)N1CCN(C2CCCCC2)CC1,-17,11%,2%,-2%[57.1 µM],2,-3%
CCCc1nc([N+](=O)[O-])c(S(=O)(=O)c2ccccc2)n1CC(C)C,-3,-59%,x,2.8µM*,19,-3%
Cc1ccc(NC(=O)CSc2ccc(-c3ccco3)nn2)c(C)c1,-1,32%,0%,u,2,-2%
COc1cc(/C=C2\S/C(=N/S(=O)(=O)Cc3ccccc3)NC2=O)c([N+](=O)[O-])cc1OC,-1,0%,0%,-15%,-4,-15%
CCOC(=O)c1ccc(N=Cc2nc(-c3ccccc3)oc2OC(C)=O)cc1,-10,6%,-2%,2µM*,2,-2%
COC(=O)c1ccc([C@@H]2Nc3c(cccc3C(F)(F)F)[C@@H]3C=CC[C@@H]32)cc1,-4,x,x,10%,3,5%
O=C(O)c1ccccc1NS(=O)(=O)c1ccc(NN=Cc2ccccc2F)c([N+](=O)[O-])c1,-9,18%,x,-13%,-3,-10%
O=C(CC(Nc1ccccc1Cl)C(=O)OCC(=O)c1cccs1)c1ccccc1 (stereo unspecified),0,u,2%,13µM*,3,14%
CN(C)c1ccc(-c2[nH][nH]c(=O)c2NC(=O)c2ccccn2)cc1,16,x,x,x,-64*,x
CC(NC(=O)c1cn(C)c2ccc(S(=O)(=O)N3CCCC3)cc2c1=O)c1ccccc1 (stereo unspecified),-1,2.8µM*,-5%,-11%,-2,-11%
COc1ccc(C(=O)Nc2cc3c(cc2C(=O)c2ccc(C)cc2)OCCO3)cc1,-5,x,x,x,x,x
COc1ccc(S(=O)(=O)Nc2ccc(O)c(Sc3ncn[nH]3)c2)cc1,-2,7%,-2%,13%,0,13%
O=C1C=CC(=O)N1c1ccc(O)cc1,-14,-57%,0%,1.3µM*,0,2%
N#Cc1c(-c2ccco2)nc(SCC(=O)Nc2cccc(Cl)c2)[nH]c1=O,-12,1%,-1%,14µM*,0,-4%
Cc1cccc(NC(=O)COC(=O)c2n[nH]c(=O)c3ccccc23)c1,-9,x,x,x,x,x
C=CC(=O)c1ccc(CCCCCC)cc1,x,x,x,13µM*,32,17%[57.1 µM]
